Measured values as given in the supplement of paper PMC11417369.
± gives the standard deviation of the averaged measurements. The full ranking holds about 25,000 sequences; the median of “ln(normalized median fluorescence intensity)” is about 8.6, and the highest 2% start at about 10. For the sample, the highest values were picked, then their nearest neighbours and some sequences at random.

system: PfAP2-EXP AP2 domain (GST-tagged); experiment: gcPBM binding intensity (ln(normalized median fluorescence intensity)); higher = stronger DNA binding
Outline: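 Binding intensity is defined as the maximum Masliner-normalised natural-log median intensity across replicate spots for either probe orientation. It was measured on an Agilent 4 × 180k array of primer-extended double-stranded 36-bp intergenic genomic probes and negative controls, to which GST-tagged P. falciparum DNA-binding domains made in E. coli were applied for 1 h in 1× PBS with 1% milk, 0.2 mg/ml BSA, 0.5% salmon testes DNA and 0.03% Triton X-100. Detection was by Alexa488 anti-GST antibody and scanning at 488 nm.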

Row | Sequence | gcPBM binding intensity (ln)
1 | GATATAAACGTATATGTACATATATATATATATATA [GTGCAC_negctrl_site186] | 10.2 ± 0.41
2 | AGGAAAAAAGAAAAAACACACATAAATATATATATA [CACACA_site3085] | 9.64 ± 0.23
3 | AACTTCTTTTTTATAACACACAAAATATATATACAA [CACACA_site282] | 8.69 ± 0.42
4 | CCTTAATATTTTTGAAGTACATATTTATTTTACAAG [XGTACX_site3049] | 8.31 ± 0.33
5 | TAAAATATTGTTATTACATGCAACCTTATGAAAAAT [TGCATGCA_site706] | 8.94 ± 0.17
6 | TAAAAATATTTTCATTGTACATATATATAAATATAT [XGTACX_site1123] | 8.4 ± 0.33
7 | CAACACTTAGATTTTAAGTTCACTGGTTAATATATA [CACACA_negctrl_site707] | 8.12 ± 0.4
8 | TATAAATAGAGGAAGCGTACATATATATATATATAT [XGTACX_site4993] | 10.1 ± 0.37
9 | TTTATTAATTTATAGTGTACATATTAATAATATATT [XGTACX_site7949] | 8.35 ± 0.2
10 | TTATAAGATTTATGTACACACATATACTCACCTCTA [CACACA_site729] | 8.51 ± 0.25
11 | AATATAATATAATGCACACATAAAACAAAAAAAAAA [CACACA_site3012] | 8.82 ± 0.47
12 | ACTTTACGAATTAAGAGTACTTATTTAAGGAACACT [XGTACX_site7919] | 8.52 ± 0.37
13 | AATATTTATTTTATATGTACATAATTTATTTTTAAT [XGTACX_site776] | 8.63 ± 0.32
14 | TATATATATATATATACACACACACTAATAAAAAAA [CACACA_site8426] | 10.2 ± 0.21
15 | ATGTGTATATATTATTGTACATATATATATATATAT [XGTACX_site4627] | 10.3 ± 0.2
16 | ATACATATATAAATACGTACATATATAATTATATAT [XGTACX_site8178] | 8.55 ± 0.3
17 | AAAAAAATATATATTACACACATATATACCTATATA [CACACA_site5688] | 8.18 ± 0.47
18 | TGAACTTACTTGGACATACACACATATATATATATA [CACACA_site2977] | 10.2 ± 0.27
19 | TATATATATATATATACACACTTGTGCAGAATATTA [CACACA_site5257] | 10 ± 0.55
20 | AAAAAAAAAAAATACACACACACATATATATATATA [CACACA_site731] | 10.2 ± 0.18
21 | AATATTATATATATGGGTACTAATTCCTTTAATTTC [XGTACX_site102] | 8.15 ± 0.3
22 | TTTTTTTTTTTGTTCACACATATATATATATATATA [CACACA_site5376] | 10.2 ± 0.37

Row | Sequence | gcPBM binding intensity (ln)
23 | AACATATACACGAACACACACACATATAAATAAATA [CACACA_site6380] | 8.74 ± 0.56
24 | GAAAAAAAAAAAAATACACACAAATTGGTATAGAAT [CACACA_site380] | 8.53 ± 0.47
25 | AAATTAAAATATATATGTACATATATATATATATAT [XGTACX_site7844] | 10 ± 0.42
26 | AAATATTACCATGTGAAAATTTTACTGCAACATGAA [TGCATGCA_negctrl_site609] | 8.71 ± 0.38
27 | TAATGAAATATACAGAGTACATTCTGTATATAGGAT [XGTACX_site7691] | 8.46 ± 0.3
28 | TTTTATTTATTTTATTGTACATATATAAAACTATGA [XGTACX_site3476] | 8.57 ± 0.42
29 | AAATATAAAAAAAAAAGTACTTTGTTACTTTTCTAT [XGTACX_site6034] | 8.04 ± 0.36
30 | AAAAATTATGGACACACACACATATATATATATATT [CACACA_site4717] | 8.53 ± 0.31
31 | CACTTAACACAAGAGTGTACACATATATATATATAT [XGTACX_site686] | 10.1 ± 0.53
32 | TTTTTTTTTTTTTTTGCACACAGGGTGTAGGACAAG [CACACA_site2842] | 8.6
33 | AATGTGATAATATACACACACGCATATATATATATA [CACACA_site323] | 10.2 ± 0.2
34 | ATACACTAGAAAATTTTATAGTATTATTAATGTTAA [GTGCAC_negctrl_site101] | 8.19 ± 0.42
35 | TTTTTTTTTTTTTTGGGTACATAATAATAACAAGTG [XGTACX_site1034] | 8.28 ± 0.32
36 | ATATATTTTTTAAATTTAAAAATTATAAAATTTATA [TGCATGCA_negctrl_site36] | 8.16 ± 0.45
37 | AGCAAAAATTAAATAAATAAATATATATATATATAT [TGCATGCA_negctrl_site449] | 10.2 ± 0.63
38 | ATATAATATATATATTGTACATATATTTATAAGCAT [XGTACX_site3726] | 8.38 ± 0.19
39 | ATTTGTTCATTTGGTTGTACATAATTTATTTTTATA [XGTACX_site785] | 8.75 ± 0.33
40 | AAATATAATAACGAACGTACTTATTATAATTTGTAA [XGTACX_site2342] | 8.32 ± 0.25
41 | GTATGTTTAATTTTAGTGCAATTATAAATATTTTAA [GTGCAC_site9531] | 8.62 ± 0.18
42 | ATGCAATAATAATATTGTACGCATATATTTTTTACT [XGTACX_site3384] | 8.41 ± 0.3
43 | AATGTATATATGTAATGTACATATGTAATGTATATA [XGTACX_site6509] | 8.62 ± 0.46
44 | TCAACAAAATTGAAGGAACACACATACATATATATA [CACACA_site7940] | 8.87 ± 0.23
